# From PubChem BioAssay (NCI)
# About 83,000 compounds went through this panel and 20% of them were active in at least one assay; those are over-represented in the sample as a whole.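 Interpretation: 100, growth as untreated; towards 0, rising growth inhibition; 0, no net growth; 0 to -100, cell death. Compounds scoring below 10 were considered active.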 Activity calls are given as the source filed them.
# Test system: HL-60(TB) leukemia
# Assay: NCI-60 one-dose screen, 48 h (100 = growth as untreated, 0 = no growth, -100 = all killed)
# Conditions: 10 µM unless noted
row,SMILES,growth
1,COc1cc(/C=C/c2cc(/C=C/c3ccc(O)c(OC)c3)n(C(=O)Nc3ccc(Cl)cc3)n2)ccc1O,-20.9% (active)
2,CCNC(=O)C1CCCN1C(=O)C(CCCN=C(N)N)NC(=O)C(CC(C)C)NC(=O)C(CC(C)C)NC(=O)C(Cc1ccc(O)cc1)NC(=O)C(CO)NC(=O)C(Cc1c[nH]c2ccccc12)NC(=O)C(Cc1cnc[nH]1)NC(=O)C1CCC(=O)N1 (stereo not given),113% (inactive)
3,CCn1c(-c2nonc2N)nc2c(C#CC(C)(C)O)ncc(OC[C@H]3CCCNC3)c21,41% (inactive)
4,C=C(C)[C@@H]1CC[C@]2(C(=O)NCCCN(CCC#N)CCC#N)CC[C@]3(C)[C@H](CC[C@@H]4[C@@]5(C)CCC(=O)C(C)(C)[C@@H]5CC[C@]43C)[C@@H]12,100% (inactive)
5,CCCCCCN(CCCCCC)c1ccc(/C=C2/SC(=O)NC2=O)c(C)c1,77.1% (inactive)
6,CC(Cc1ccco1)C(=O)NC(N)=O (stereo not given),87.5% (inactive)
7,CCOC(=O)[C@@H](Cc1ccccc1)NC(=O)c1[nH]c2ccc(Cl)cc2c(=O)c1C,104% (inactive)
8,COc1cc2nc(SCc3cc(OC)c(OC)c(OC)c3)n(-c3ccccc3OC)c(=O)c2cc1OC,-16% (active)
9,CC1(C)N=C(N)N=C(N)N1c1ccc(CCc2ccccc2)c(Cl)c1,2.09% (active)
10,O=C(O)C1CCCCN1c1nc(Cl)nc(Cl)n1 (stereo not given),97.8% (inactive)
11,COc1ccc2c(c1)CC/C(=C\c1cncc(Br)c1)C2=O,100% (inactive)
12,c1cnc2ccc3ncccc3c2c1,98.9% (inactive)
13,Nc1n[nH]c2ccc([C@@H]3Nc4ccc5[nH]ncc5c4[C@H]4[C@H]5CCC(C5)[C@H]43)cc12,-41.5% (active)
14,CCCC(C(=O)OCC)C(C)OC(=O)OCC (stereo not given),87.8% (inactive)
15,Cn1ccnc1C(=O)/C=C/c1ccc(C(=O)Nc2ccc(S(F)(F)(F)(F)F)cc2)cc1,-30.1% (active)
16,Cc1ccc2c(/C=C/C(=O)c3cc(CN4CCOCC4)c(O)c4nc(C)ccc34)cc(CN3CCOCC3)c(O)c2n1,-25.2% (active)
17,Nc1c(C(=O)Nc2ccccc2)sc2nc3c(cc12)CN(CCc1ccccc1)CC3,102% (inactive)
18,Cc1cc(C)c2nc3nc(C)cc(C)c3c(N)c2c1,45.8% (inactive)
19,C/C(=C\c1cnc(C)s1)[C@@H]1C[C@@H]2O[C@@H]2CCC[C@H](C)[C@H](O)[C@@H](C)C(=O)C(C)(C)[C@@H](O)CC(=O)O1,0.639% (active)
20,CCCCCCCCn1ccc2cc(NC(=O)CN=[N+]=[N-])ccc21,102% (inactive)

row,SMILES,growth
1,S=C1CCCCCN1,107% (inactive)
2,Cc1ccc(C[P+](c2ccccc2)(c2ccccc2)c2ccccc2)cc1,-63.4% (active)
3,CS(=O)(=O)Nc1ccc(C(=O)NC(C(=O)NO)c2ccc(-c3cccc(F)c3)cc2)cc1 (stereo not given),103% (inactive)
4,COC(=O)c1c2c(n3ccc(C)cc13)C(=O)c1ccccc1C2=O,57.6% (inactive)
5,CCc1c(C)c2ccc(OCC(=O)N=Nc3c(O)[nH]c4ccccc34)c(C)c2oc1=O,-22.3% (active)
6,O=C(/C=C/c1ccccc1)c1cccs1,102% (inactive)
7,Cc1ccc2c(n1)C[C@H](C(C)(C)O)CC[C@H]2C,103% (inactive)
8,N#Cc1ccc(NC2c3ccccc3CC2O)cc1 (stereo not given),78.7% (inactive)
9,COc1ccc(-c2cc(-c3ccc(Nc4nc(Nc5ccc(Cl)cc5)nc(Nc5ccc(Cl)cc5)n4)cc3)nc(N)c2C#N)cc1,28.3% (inactive)
10,O=c1[nH]c2c3ccncc3cc(-c3cccc(Cl)c3)c2c2cnccc12,17.6% (inactive)
11,N#Cc1c(-c2ccccc2)cc(-c2ccc(Nc3nc(Nc4ccc(F)cc4)nc(Nc4ccc(F)cc4)n3)cc2)nc1N,14.2% (inactive)
12,N=C(N)c1ccc(-c2ccc(-c3ccc(Cl)c(Cl)c3)s2)cc1,-32% (active)
13,Cc1c(Cl)cc(-n2c(=O)c3ccccc3c3ccccc3c2=O)cc1Cl,90.8% (inactive)
14,Nc1ccc(S(=O)(=O)Nc2cc(F)cc(F)c2)cc1,73% (inactive)
15,O=C(O)CNC(=O)CN1C(=O)c2ccccc2C1=O,90.7% (inactive)
16,CC(C)(C)c1nn(-c2ccccc2)c2c1C(=O)CSC(c1ccc3c(c1)OCO3)N2 (stereo not given),89.5% (inactive)
17,C=CCNc1nc(O)c(/C=C2\C=Nc3ncccc32)s1,-14.5% (active)
18,Nc1n[nH]c2cccc(C#Cc3cccc(C(=O)Nc4ccc(CN5CCOCC5)c(C(F)(F)F)c4)c3)c12,7.67% (active)
19,CCOC(=O)C(C(C)=O)c1nc2sc3cc(Cl)c(Cl)cc3n2c(=O)c1C#N (stereo not given),100% (inactive)
20,CCCCCCCCCCCCCCCCCCOc1ccccc1CC(=O)OCC[N+](C)(C)C,-38% (active)
